The source of these data is PubChem BioAssay (NCI).

The nature of test [1]: NCI Yeast Anticancer Drug Screen. Data for the rad50 strain (AID 155).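 Also: 0% = growth of vehicle-only cultures of the same strain.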 As to conditions: S. cerevisiae rad50 strain growth inhibition; at 50.0 µM; stronger effect = higher value. The essentials:
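A DNA repair-deficient yeast mutant serves as the test organism; compound-induced growth inhibition is calculated against vehicle-treated cells.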

The nature of test [2]: NCI Yeast Anticancer Drug Screen. Data for the mec2-1 strain (AID 157). The conditions noted are these: S. cerevisiae mec2-1 strain, at 50.0 µM, stronger effect = higher value. The essentials:
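Each compound was tested on mec2-1 yeast, a strain altered in DNA damage repair or cell cycle control. Growth inhibition is reported relative to vehicle.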

Test [3] is described as follows: NCI Yeast Anticancer Drug Screen. Data for the sgs1 mgt1 strain (AID 161).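 Also: 0% = growth of cultures given vehicle only.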 As to conditions: S. cerevisiae sgs1 mgt1 strain, at 50.0 µM, stronger effect = higher value. In outline:
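Read-out: growth inhibition vs vehicle controls. Cells: mutant yeast strain deficient in DNA damage repair.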

A short description of test [4]: NCI Yeast Anticancer Drug Screen. Data for the cln2 rad14 strain (AID 165).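 Also: 0% = growth equal to vehicle treated cultures.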 The conditions noted are these: S. cerevisiae cln2 rad14 strain, at 50.0 µM, stronger effect = higher value. The essentials:
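Test compounds were added to cln2 rad14 yeast cultures; inhibition of growth was then determined by comparison with vehicle treatment.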

The nature of test [5]: NCI Yeast Anticancer Drug Screen. Data for the bub3 strain (AID 167). As to conditions: S. cerevisiae bub3 mutant strain, at 50.0 µM, stronger effect = higher value. The essentials:
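Inhibition values come from growth of compound-treated mutant yeast normalised to vehicle-treated controls.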

The nature of test [6]: NCI Yeast Anticancer Drug Screen. Data for the mlh1 rad18 strain (AID 175). The conditions noted are these: S. cerevisiae mlh1 rad18 strain growth inhibition; at 50.0 µM; stronger effect = higher value. The essentials:
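Inhibition values reflect reduced growth of mutant yeast versus vehicle-treated controls following compound exposure; the mutations affect DNA damage repair.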

Compounds without any hit were thinned out: in the full panel of roughly 79,000, 15% have a hit. A number with no mark means an inactive call. Calls of active or inactive are those of the source. Rule as the data show it: active = growth inhibition above about 70%; inactive = the rest.

For `O=C1NC(=O)C(c2ccc(Br)c3ccccc23)=C1O`, the growth inhibition is 9.2% in test [1]; -4.75% in test [2]; 3.05% in test [3]; -44.5% in test [4]; -5.25% in test [5]; -6.25% in test [6].
Take `CCN(CC)c1ccc(/C=C(\C#N)C(N)=S)cc1`: the growth inhibition in test [1] was 35.4%; in test [2] it was 23.6%; in test [3], 45.2%; in test [4] it was 0.85%; in test [5], 15.6%; in test [6], 16.5%.
Regarding `CSc1nc(NC2OC(COC(C)=O)C(OC(C)=O)C(OC(C)=O)C2OC(C)=O)c(N=C(C)C(C)=O)c(=O)n1C` (configuration not stated), the growth inhibition in test [1] was 16.2%; in test [2], -7.75%; in test [3], -14.2%; in test [4], 9.7%; in test [5], 1.2%; in test [6] it was 6.95%.
For the compound `CC(=O)Nn1cnc(C(=N)C#N)c1N`, the growth inhibition is -27.1% in test [1]; -6.15% in test [2]; -6.15% in test [3]; 11.8% in test [4]; -0.75% in test [5]; -2.95% in test [6].
As for `CCC(=O)C(=O)C1CCCCC1=O` (configuration not stated), the growth inhibition was -2.4% in test [1]; -3.8% in test [2]; -2.5% in test [3]; -9.05% in test [4]; -17.6% in test [5]; -0.05% in test [6].
On to `CCCC(O)C(C)N` (configuration not stated), for which the growth inhibition in test [1] is 4.3%; in test [2], -3.1%; in test [3] it was -2.9%; in test [4], -0.2%; in test [5] it was -2.25%; in test [6] it was -3.15%.
Consider `COCC(=O)C(C(C)=O)C(c1ccc(N(C)C)cc1)C(C(C)=O)C(=O)COC` (configuration not stated), for which the growth inhibition in test [1] is -12.2%; in test [2] it was -10.6%; in test [3] it was -12.7%; in test [4], -69.7%; in test [5], 2.8%; in test [6], -9.35%.
For `O=c1/c(=c2\c(=O)c3cccc4cccc2c43)c2cccc3cccc1c32`, the growth inhibition in test [1] was -10.2%; in test [2] it was 24.9%; in test [3], -0.4%; in test [4], -34%; in test [5] it was -9.05%; in test [6] it was -18.1%.
In the case of `CC(=O)OC(C)C1CCCC1OC(C)=O` (configuration not stated), the growth inhibition is -3.95% in test [1]; 9.2% in test [2]; -9.95% in test [3]; 5.75% in test [4]; -15.1% in test [5]; -22.5% in test [6].
For the compound `COc1ccc(/C=C2/CSCC3=C2NC(=S)NC3c2ccc(OC)c(OC)c2OC)c(OC)c1OC` (configuration not stated), the growth inhibition in test [1] is 12.8%; in test [2], 13.9%; in test [3] it was 37%; in test [4] it was 34.6%; in test [5], 48.4%; in test [6] it was 10.9%.
`CC(=O)N1Cc2c(nc[nH]c2=O)C1C` (configuration not stated): the growth inhibition in test [1] was -8.05%; in test [2], 27.4%; in test [3], -7.6%; in test [4], 14.9%; in test [5] it was 5.2%; in test [6] it was 0.45%.
Take `COc1ccc2c(c1)c(=O)c1c(NCCCN(C)C)ccc3ncn2c31`: the growth inhibition in test [1] was 34.6%; in test [2], -5.35%; in test [3] it was 15.8%; in test [4], -1.7%; in test [5] it was -9.6%; in test [6] it was 9.3%.
As for `CSc1cccc(N)c1`, the growth inhibition was -23.6% in test [1]; -12.4% in test [2]; -46.1% in test [3]; 6.1% in test [4]; -6.8% in test [5]; -5.65% in test [6].
`Cc1cccc(NC(=S)Nc2ccc(-c3ccc(NC(=S)Nc4cccc(C)c4)cc3)cc2)c1`: the growth inhibition in test [1] was -0.2%; in test [2], 22.6%; in test [3], 29.9%; in test [4] it was 0.15%; in test [5], 16.2%; in test [6] it was 34.7%.
`CCOC(=O)C(C#N)=C(CC)CC`: the growth inhibition in test [1] is -4%; in test [2], -12.3%; in test [3], -9.2%; in test [4], -3.95%; in test [5], -12.1%; in test [6], -0.2%.
For `CC(C)=NOC(CCOC(=O)c1ccccc1)COC(=O)c1ccccc1` (configuration not stated), the growth inhibition in test [1] was -13.6%; in test [2] it was 0.1%; in test [3], -1.35%; in test [4] it was -10.4%; in test [5], -11.8%; in test [6] it was 7.75%.
`CCCCCCCOC(C)=O`: the growth inhibition in test [1] is 14.8%; in test [2], -11.8%; in test [3] it was 11.3%; in test [4], -16.2%; in test [5] it was -3%; in test [6] it was 21.6%.
Turning to `c1ccc2c(c1)N=C(c1cccc3ccccc13)CC(c1cccc3ccccc13)S2` (configuration not stated), the growth inhibition was -28% in test [1]; -20.9% in test [2]; -46.5% in test [3]; -3.25% in test [4]; -18.9% in test [5]; -37% in test [6].
Consider `O=C(Nc1ccccc1C/C(=N/O)c1ccc2c(c1)OCO2)c1ccccc1`, for which the growth inhibition in test [1] is 51.5%; in test [2], 0.4%; in test [3], 54.1%; in test [4] it was -32%; in test [5], 3.55%; in test [6], 23.4%.
`CCCCCC(C)(O)CCCCC`: the growth inhibition is 0.15% in test [1]; 1.75% in test [2]; 1.7% in test [3]; 11.7% in test [4]; 18.3% in test [5]; 12% in test [6].
As for `COCCOC(=O)CO`, the growth inhibition in test [1] is 4.35%; in test [2] it was 3.85%; in test [3], -4.7%; in test [4], 2.25%; in test [5], 7.8%; in test [6], 5.5%.
Regarding `CCc1cc2c(cc1C(=O)/C=C\c1ccco1)C(C)(C)CCC2(C)C`, the growth inhibition was 97.2% (active) in test [1]; 98.2% (active) in test [2]; 97.5% (active) in test [3]; 96.8% (active) in test [4]; 97.7% (active) in test [5]; 97.8% (active) in test [6].
For `CC1CC(=O)c2c(O)ccc(O)c21` (configuration not stated), the growth inhibition in test [1] is -6.1%; in test [2] it was -3.65%; in test [3], -8.9%; in test [4], -17.4%; in test [5], -8.15%; in test [6], 12.2%.
For the compound `CC1CC2(CCC1OCc1ccccc1)OCCO2` (configuration not stated), the growth inhibition in test [1] is 0.25%; in test [2], -6.85%; in test [3] it was -2.3%; in test [4], 2.2%; in test [5] it was 13.3%; in test [6], -1.7%.
As to `O=C1NC2NC(=O)NC2N1` (configuration not stated), the growth inhibition in test [1] was 6.6%; in test [2], -27.1%; in test [3], -3%; in test [4] it was -9.6%; in test [5] it was -2.05%; in test [6], 10.2%.
For the compound `Nc1ncnc2c1ncn2C1OC(COP(=O)(O)OP(=O)(O)OCC2OC([n+]3cccc(C=O)c3)C(O)C2O)C(O)C1O` (configuration not stated), the growth inhibition is 10.6% in test [1]; 4.4% in test [2]; 6.85% in test [3]; -4.1% in test [4]; 0.6% in test [5]; 12.3% in test [6].
As to `CCOC(=O)CNC(=O)CNC(=O)CNS(=O)(=O)c1ccc(C)cc1`, the growth inhibition is -22.1% in test [1]; 15.2% in test [2]; 3.1% in test [3]; -28.5% in test [4]; 10.9% in test [5]; -45.8% in test [6].
With `c1csc(-c2nn3c(C45CC6CC(CC(C6)C4)C5)nnc3s2)c1`, the growth inhibition in test [1] was 10.9%; in test [2], -15.3%; in test [3] it was -20.1%; in test [4] it was -11.3%; in test [5] it was 2.3%; in test [6] it was -12.8%.
Turning to `N#CC1C(=O)NC(=O)C(C#N)C1C1C(=O)NC2CCCCC21` (configuration not stated), the growth inhibition is 41.2% in test [1]; 5% in test [2]; 17.2% in test [3]; 23.2% in test [4]; 11.1% in test [5]; 32.8% in test [6].
Regarding `CCN1C(=NCCO)NS(=O)(=O)c2ccccc21`, the growth inhibition in test [1] is -17.2%; in test [2] it was 3.4%; in test [3], -25.4%; in test [4], -1.95%; in test [5], -24.6%; in test [6], 0.35%.
Take `C[N+](C)(C)c1ccc2c(c1)CCC/C2=N\N`: the growth inhibition is 12.8% in test [1]; 9% in test [2]; 11.6% in test [3]; -9.2% in test [4]; 13.5% in test [5]; 4.3% in test [6].
With `COc1ccc(CCN2C(=O)C(=O)N(c3ccc(Cl)c(Cl)c3)C2=O)cc1OC`, the growth inhibition was 3.05% in test [1]; -0.25% in test [2]; 11.5% in test [3]; 14.3% in test [4]; -4.35% in test [5]; 13% in test [6].
On to `COc1ccc(-c2cc3cc(CCCOC4OC(COC5OCC(O)C(O)C5O)C(O)C(O)C4O)cc(OC)c3o2)cc1OC` (configuration not stated), for which the growth inhibition in test [1] was 31%; in test [2], 17.4%; in test [3], 34.6%; in test [4], 23.8%; in test [5], 8.8%; in test [6] it was 23.4%.
Turning to `[N-]=[N+]=NC1OC(=O)C(Cl)=C1N=P(c1ccccc1)(c1ccccc1)c1ccccc1` (configuration not stated), the growth inhibition in test [1] is 4.3%; in test [2], 11.3%; in test [3] it was 24.4%; in test [4], 9.6%; in test [5], 12.1%; in test [6], 23%.
As for `Cc1ccc(S(=O)(=O)OCC2C(COS(=O)(=O)c3ccc(C)cc3)C3C4C5C2C2C3C4C52)cc1` (configuration not stated), the growth inhibition in test [1] was -15.9%; in test [2], -0.3%; in test [3], 9.75%; in test [4] it was 13.8%; in test [5] it was -5.5%; in test [6], -21.5%.
`c1ccc(C[n+]2ccc3c(c2)CCCC3)cc1`: the growth inhibition in test [1] was -1%; in test [2], -13.2%; in test [3] it was 27.8%; in test [4], 17.3%; in test [5], 19.1%; in test [6] it was 6.4%.
On to `N#C/C(=C\c1ccccc1[N+](=O)[O-])C(=O)O`, for which the growth inhibition was 36.5% in test [1]; 0.45% in test [2]; 23.2% in test [3]; 16.9% in test [4]; -19% in test [5]; 3.7% in test [6].
